This note sets out measurements from PubChem BioAssay (EPA / NIEHS).

Results filed as inconclusive are left out. Active and inactive are the calls of the source. Rule for the calls, unless noted: active = hit-call score of the fitted dose curve at least 0.9, where 1 is the maximum; inconclusive = response in the unintended direction; inactive = score below 0.9.

For experiment [1], the target named is human Peroxisome Proliferator-activated Receptor alpha (PPARa), PPARA (gene 5465) (UniProt Q07869). Kind of experiment: NVS_NR_hPPARa: NovaScreen (NVS) Nuclear Receptor Binding Assay for human Peroxisome Proliferator-activated Receptor alpha (PPARa) (AID 2283359).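 Note: activity means loss of TR-FRET signal versus DMSO baseline.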 Summed up:
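Cell-free TR-FRET binding assay with extracted PPARα protein, read 1 h after dosing. Primary screen in duplicate at 25 uM, with actives retested in concentration series. Loss of signal versus DMSO.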

For experiment [2], the target named is human Thyroid Receptor Alpha (TRa), THRA (gene 7067) (UniProt P10827). Kind of experiment: NVS_NR_hTRa_Antagonist: NovaScreen (NVS) Nuclear Receptor Binding Assay for human Thyroid Receptor Alpha Antagonism (TRa) (AID 2283362).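 Note: activity is loss of signal relative to DMSO baseline.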 Summed up: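 Chemicals were first screened in duplicate at 25 uM, then actives were retested in concentration series. Binding to the extracted receptor was measured 1 h after dosing by AlphaLISA chemiluminescence, with decreased signal versus DMSO scored as activity.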
Chain of human Thyroid Receptor Alpha (TRa), THRA (gene 7067) (P10827 whole entry, looked up): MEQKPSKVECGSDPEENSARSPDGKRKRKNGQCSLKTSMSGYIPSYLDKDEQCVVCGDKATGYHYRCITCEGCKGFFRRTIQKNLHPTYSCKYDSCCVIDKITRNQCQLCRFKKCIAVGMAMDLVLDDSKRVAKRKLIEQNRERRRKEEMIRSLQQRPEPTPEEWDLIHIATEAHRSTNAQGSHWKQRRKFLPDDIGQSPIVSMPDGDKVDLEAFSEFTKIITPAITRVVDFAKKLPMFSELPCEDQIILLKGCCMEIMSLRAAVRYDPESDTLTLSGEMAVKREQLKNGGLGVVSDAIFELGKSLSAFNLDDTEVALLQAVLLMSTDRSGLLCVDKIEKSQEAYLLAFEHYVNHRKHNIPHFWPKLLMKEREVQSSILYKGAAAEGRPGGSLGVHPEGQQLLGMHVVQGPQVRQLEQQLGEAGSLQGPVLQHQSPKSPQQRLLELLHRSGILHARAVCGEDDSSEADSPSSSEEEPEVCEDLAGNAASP

Experiment [3] deals with Estrogen receptor beta (Homo sapiens) (UniProt Q92731). Kind of experiment: OT_ER_ERbERb_1440: Odyssey Thera (OT) 24-hour HEK293T Protein-Complementation Assay for Estrogen Receptor-beta/-beta Homodimer (AID 2283380).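 Note: scored as signal increase over DMSO baseline for both agonists and antagonists.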 The essentials:
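HEK293T cells stably expressing ER beta LBD (aa 310-547) homodimer fragment-complementation reporter, dosed 24 h. Cells formaldehyde-fixed, Draq5-stained; gain in nuclear (agonist) or nuclear plus cytoplasmic (antagonist) fluorescence versus DMSO read by laser scanning cytometry.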

The target of experiment [4] is Estrogen receptor (Homo sapiens) (UniProt P03372). Put plainly: OT_ERa_GFPERaERE_0480: Odyssey Thera (OT) 8-hour HeLa Transcription Induction Assay for Estrogen Receptor (AID 2283381; active = hit-call score of the fitted dose curve at least 0.9, where 1 is the maximum; inactive = score below 0.9). Summed up: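 HeLa cells dosed with compound and imaged by fluorescence microscopy at 8 h; GFP induction from an ERE reporter quantified by high-content image analysis and fitted as gain of signal against DMSO baseline.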
Chain of Estrogen receptor (Homo sapiens) (P03372 whole entry, looked up): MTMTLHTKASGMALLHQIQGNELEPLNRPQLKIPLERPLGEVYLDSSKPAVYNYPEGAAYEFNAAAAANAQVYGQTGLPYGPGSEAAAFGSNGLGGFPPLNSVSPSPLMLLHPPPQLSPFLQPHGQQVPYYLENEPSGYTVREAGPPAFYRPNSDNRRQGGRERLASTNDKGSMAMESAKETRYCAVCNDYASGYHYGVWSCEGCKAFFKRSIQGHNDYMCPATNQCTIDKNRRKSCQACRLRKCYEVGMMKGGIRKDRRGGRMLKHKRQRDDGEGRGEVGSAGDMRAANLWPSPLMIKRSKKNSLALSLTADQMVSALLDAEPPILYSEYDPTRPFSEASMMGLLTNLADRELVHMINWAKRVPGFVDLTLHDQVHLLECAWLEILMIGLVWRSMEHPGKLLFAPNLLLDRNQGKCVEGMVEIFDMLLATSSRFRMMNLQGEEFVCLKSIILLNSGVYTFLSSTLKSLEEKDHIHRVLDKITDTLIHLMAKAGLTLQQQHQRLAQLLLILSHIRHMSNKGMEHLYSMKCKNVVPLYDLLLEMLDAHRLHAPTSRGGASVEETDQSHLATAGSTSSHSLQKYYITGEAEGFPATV

Experiment [5] shares this target. Kind of experiment: OT_ERa_GFPERaERE_0120: Odyssey Thera (OT) 2-hour HeLa Transcription Induction Assay for Estrogen Receptor (AID 2283382). The essentials: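 HeLa cells were dosed with test chemical and read 2 hours later for GFP-ERα/ERE-linked fluorescent protein induction by fluorescence microscopy. Gain-of-signal was fitted relative to DMSO baseline, quantified by high content image analysis.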

The target in experiment [6] is Retinoic acid receptor RXR-alpha (Homo sapiens) (UniProt P19793). Put plainly: OT_NURR1_NURR1RXRa_0480: Odyssey Thera (OT) 8-hour HEK293T Protein Complementation Assay for Nurr1/retinoid X receptor (RXR) (AID 2283385). Summed up: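 HEK293T cells expressing Nurr1 and RXRα fused to reporter fragments were dosed with compound for 8 hours. Complex formation was read as fluorescence intensity and analysed as gain of signal against DMSO as baseline.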
Chain of Retinoic acid receptor RXR-alpha (Homo sapiens) (P19793 whole entry, looked up, the tested form may be a part): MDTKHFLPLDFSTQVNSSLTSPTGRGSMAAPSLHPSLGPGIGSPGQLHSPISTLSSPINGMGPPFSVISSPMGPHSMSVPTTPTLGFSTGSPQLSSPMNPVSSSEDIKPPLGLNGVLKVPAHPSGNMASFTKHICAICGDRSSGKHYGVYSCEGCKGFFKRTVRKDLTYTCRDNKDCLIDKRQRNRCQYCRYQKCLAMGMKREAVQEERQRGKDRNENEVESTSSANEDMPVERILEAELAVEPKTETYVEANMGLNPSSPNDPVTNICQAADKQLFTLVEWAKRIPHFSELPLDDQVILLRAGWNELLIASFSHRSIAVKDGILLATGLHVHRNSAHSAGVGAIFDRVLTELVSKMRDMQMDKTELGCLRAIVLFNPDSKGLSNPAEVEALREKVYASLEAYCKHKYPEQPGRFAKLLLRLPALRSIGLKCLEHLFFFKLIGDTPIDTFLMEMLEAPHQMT

Experiment [7] has as its target Nuclear receptor subfamily 1 group I member 2 (Homo sapiens) (UniProt O75469). Put plainly: NVS_NR_hPXR: NovaScreen (NVS) Nuclear Receptor Binding Assay for human Pregnane X Receptor (PXR) (AID 2283365).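 Note: a drop in FRET signal versus DMSO baseline means the compound binds.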 The essentials: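 Binding was measured by time-resolved fluorescence resonance energy transfer after a 2 h exposure of extracted human PXR protein without cells. Compounds were first tested at 25 uM in duplicate, with concentration series for actives; DMSO defined baseline.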

For experiment [8], the target named is Retinoic acid receptor RXR-alpha (Homo sapiens) (UniProt P19793). Kind of experiment: OT_NURR1_NURR1RXRa_1440: Odyssey Thera (OT) 24-hour HEK293T Protein Complementation Assay for Nurr1/retinoid X receptor (RXR) (AID 2283386). The essentials:
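HEK293T cells were dosed with compound and read 24 h later by fluorescence intensity in a protein-fragment complementation format, where Nurr1–RXRα interaction reconstitutes a split reporter. Activity was fitted as gain of signal relative to DMSO baseline.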

The target of experiment [9] is Retinoic acid receptor alpha (Homo sapiens) (UniProt P10276). Kind of experiment: NVS_NR_hRAR_Antagonist: NovaScreen (NVS) Nuclear Receptor Binding Assay for human Retinoic Acid Alpha Receptor Antagonism (RAR) (AID 2283358). The essentials: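 Cell-free TR-FRET binding assay with extracted human RARalpha in antagonist mode, read 2 h after dosing. Loss of signal was fitted relative to DMSO; the primary screen used 25 uM in duplicate, with concentration series on follow-up.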

The target of experiment [10] is mouse Estrogen Receptor alpha (Era), Esr1 (gene 13982) (UniProt P19785). Put plainly: NVS_NR_mERa: NovaScreen (NVS) Nuclear Receptor Binding Assay for mouse Estrogen Receptor alpha (Era) (AID 2283378).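 Note: hit means loss of bound radioligand signal relative to DMSO.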 Summed up:
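Test chemicals competed against a specific radioligand for binding to cell-free mouse Era. Duplicate wells at 25 uM were read 18 hours later by filter-based radiodetection, with loss of signal against DMSO scored as activity.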

For experiment [11], the target named is human Norepinephrine Transporter (NET), SLC6A2 (gene 6530) (UniProt P23975). Put plainly: NVS_TR_hNET: NovaScreen (NVS) Transporter Assay for human Norepinephrine Transporter (NET) (AID 2283377). Summed up:
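Cell-free radioligand binding using CHO-derived membrane protein expressing human NET, read by filter scintillation counting 1 h after dosing; loss of signal vs DMSO. Initial duplicate screen at 25 uM, actives retested in concentration series.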

Experiment [12] addresses Agonist Androgen Response Element (ARE), AR (gene 367) (UniProt P10275). Kind of experiment: OT_AR_ARELUC_AG_1440: Odyssey Thera (OT) 24-hour CHO-K1 Luciferase Assay for Agonist Androgen Response Element (ARE) (AID 2283379). The essentials:
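CHO-K1 cells carrying an ARE-driven luciferase reporter were exposed to compounds for 24 h. Luminescence was then read after adding a D-luciferin/ATP mix, and activity was scored as a gain in signal over DMSO vehicle.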

For experiment [13], the target named is human Dopamine Transporter (DAT), SLC6A3 (gene 6531) (UniProt Q01959). Kind of experiment: NVS_TR_hDAT: NovaScreen (NVS) Transporter Assay for human Dopamine Transporter (DAT) (AID 2283374).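 Note: activity means loss of bound radioligand signal relative to DMSO.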 The essentials: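 Cell-free radioligand displacement binding at human DAT, 1 h after dosing, with filtration and scintillation counting. Primary screen in duplicate at 25 uM, actives then in concentration series. Loss of bound signal versus DMSO scored.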
Chain of human Dopamine Transporter (DAT), SLC6A3 (gene 6531) (Q01959 whole entry, looked up): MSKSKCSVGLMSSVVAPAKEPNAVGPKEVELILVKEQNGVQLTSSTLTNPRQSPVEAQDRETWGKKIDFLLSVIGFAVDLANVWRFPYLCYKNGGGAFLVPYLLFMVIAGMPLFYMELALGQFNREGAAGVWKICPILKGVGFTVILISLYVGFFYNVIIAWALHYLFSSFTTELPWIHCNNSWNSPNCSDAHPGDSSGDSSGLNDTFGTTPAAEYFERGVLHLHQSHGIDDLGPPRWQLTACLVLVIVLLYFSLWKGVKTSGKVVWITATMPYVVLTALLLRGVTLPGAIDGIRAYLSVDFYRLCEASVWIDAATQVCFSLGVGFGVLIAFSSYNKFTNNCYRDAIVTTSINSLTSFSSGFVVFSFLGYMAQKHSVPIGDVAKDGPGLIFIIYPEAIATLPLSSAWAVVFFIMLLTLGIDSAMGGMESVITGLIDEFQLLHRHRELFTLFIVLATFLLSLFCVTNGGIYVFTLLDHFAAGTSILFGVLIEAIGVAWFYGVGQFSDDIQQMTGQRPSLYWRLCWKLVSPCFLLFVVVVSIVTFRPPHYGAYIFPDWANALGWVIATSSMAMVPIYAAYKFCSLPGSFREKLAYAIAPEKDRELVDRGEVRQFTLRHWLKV

For experiment [14], the system named is guinea pig Dopamine Transporter (DAT), gene 100714898. Put plainly: NVS_TR_gDAT: NovaScreen (NVS) Transporter Assay for guinea pig Dopamine Transporter (DAT) (AID 2283369).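 Note: active compounds lower bound radioligand signal relative to DMSO.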 The essentials: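 Test chemicals were incubated 2 h with guinea pig striatal membranes and a radioligand; bound label was separated by filtration and counted. Screening ran at 25 uM, followed by concentration-response testing to a 50 uM maximum.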

Chain of Nuclear receptor subfamily 1 group I member 2 (Homo sapiens) (O75469 whole entry, looked up): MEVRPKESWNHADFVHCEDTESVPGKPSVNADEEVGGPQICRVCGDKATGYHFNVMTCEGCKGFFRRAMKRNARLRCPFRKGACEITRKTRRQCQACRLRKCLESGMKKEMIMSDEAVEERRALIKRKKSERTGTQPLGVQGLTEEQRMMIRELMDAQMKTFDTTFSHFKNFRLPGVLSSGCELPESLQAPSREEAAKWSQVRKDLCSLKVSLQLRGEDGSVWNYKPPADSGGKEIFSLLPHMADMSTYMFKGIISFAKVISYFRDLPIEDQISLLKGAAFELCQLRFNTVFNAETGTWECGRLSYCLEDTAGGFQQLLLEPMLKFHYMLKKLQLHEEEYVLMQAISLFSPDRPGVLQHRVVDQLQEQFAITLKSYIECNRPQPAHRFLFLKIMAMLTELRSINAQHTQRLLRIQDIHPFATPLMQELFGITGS
Chain of mouse Estrogen Receptor alpha (Era), Esr1 (gene 13982) (P19785 whole entry, looked up): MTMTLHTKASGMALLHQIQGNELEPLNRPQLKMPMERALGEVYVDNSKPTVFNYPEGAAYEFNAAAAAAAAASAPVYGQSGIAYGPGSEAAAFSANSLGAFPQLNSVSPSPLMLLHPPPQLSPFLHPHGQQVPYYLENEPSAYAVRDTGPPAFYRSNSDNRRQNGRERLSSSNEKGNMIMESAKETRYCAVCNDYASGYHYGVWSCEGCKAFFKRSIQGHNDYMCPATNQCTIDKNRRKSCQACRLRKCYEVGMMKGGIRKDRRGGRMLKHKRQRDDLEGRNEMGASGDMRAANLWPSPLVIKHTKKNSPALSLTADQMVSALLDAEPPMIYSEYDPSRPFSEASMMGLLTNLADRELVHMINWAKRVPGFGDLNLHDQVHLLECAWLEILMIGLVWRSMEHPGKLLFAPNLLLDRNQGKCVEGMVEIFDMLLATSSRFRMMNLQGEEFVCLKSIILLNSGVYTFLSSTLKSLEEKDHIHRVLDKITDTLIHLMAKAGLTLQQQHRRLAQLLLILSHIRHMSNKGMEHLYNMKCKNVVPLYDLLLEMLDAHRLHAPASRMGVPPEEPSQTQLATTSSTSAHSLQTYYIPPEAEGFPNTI
Chain of Estrogen receptor beta (Homo sapiens) (Q92731 whole entry, looked up, the tested form may be a part): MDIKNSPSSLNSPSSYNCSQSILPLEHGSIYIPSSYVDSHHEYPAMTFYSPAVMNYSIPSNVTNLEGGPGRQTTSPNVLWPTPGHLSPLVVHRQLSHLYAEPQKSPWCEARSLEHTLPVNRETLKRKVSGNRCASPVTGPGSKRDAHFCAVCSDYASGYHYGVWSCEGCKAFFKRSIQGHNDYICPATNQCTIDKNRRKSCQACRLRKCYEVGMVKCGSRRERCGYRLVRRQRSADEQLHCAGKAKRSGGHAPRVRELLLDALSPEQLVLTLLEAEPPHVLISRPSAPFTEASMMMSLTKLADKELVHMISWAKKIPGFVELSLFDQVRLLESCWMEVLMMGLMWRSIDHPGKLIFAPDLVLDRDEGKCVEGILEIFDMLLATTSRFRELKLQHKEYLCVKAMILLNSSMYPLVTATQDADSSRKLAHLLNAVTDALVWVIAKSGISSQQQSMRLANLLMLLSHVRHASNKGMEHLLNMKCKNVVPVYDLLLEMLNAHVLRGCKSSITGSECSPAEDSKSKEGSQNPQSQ
Chain of human Peroxisome Proliferator-activated Receptor alpha (PPARa), PPARA (gene 5465) (Q07869 whole entry, looked up): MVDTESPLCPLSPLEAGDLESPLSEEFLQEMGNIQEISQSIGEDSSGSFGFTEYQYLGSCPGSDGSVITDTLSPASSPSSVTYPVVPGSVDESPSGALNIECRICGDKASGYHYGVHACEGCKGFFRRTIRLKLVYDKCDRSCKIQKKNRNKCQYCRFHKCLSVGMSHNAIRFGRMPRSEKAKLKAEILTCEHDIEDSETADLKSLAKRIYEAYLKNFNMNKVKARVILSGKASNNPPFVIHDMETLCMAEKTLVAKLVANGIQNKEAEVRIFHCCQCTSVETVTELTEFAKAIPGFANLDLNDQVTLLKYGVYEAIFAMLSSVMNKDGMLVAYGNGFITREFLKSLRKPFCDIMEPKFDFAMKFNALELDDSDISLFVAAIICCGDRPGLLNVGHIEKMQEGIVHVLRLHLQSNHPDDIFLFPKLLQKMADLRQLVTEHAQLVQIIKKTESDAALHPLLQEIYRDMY
Chain of human Norepinephrine Transporter (NET), SLC6A2 (gene 6530) (P23975 whole entry, looked up): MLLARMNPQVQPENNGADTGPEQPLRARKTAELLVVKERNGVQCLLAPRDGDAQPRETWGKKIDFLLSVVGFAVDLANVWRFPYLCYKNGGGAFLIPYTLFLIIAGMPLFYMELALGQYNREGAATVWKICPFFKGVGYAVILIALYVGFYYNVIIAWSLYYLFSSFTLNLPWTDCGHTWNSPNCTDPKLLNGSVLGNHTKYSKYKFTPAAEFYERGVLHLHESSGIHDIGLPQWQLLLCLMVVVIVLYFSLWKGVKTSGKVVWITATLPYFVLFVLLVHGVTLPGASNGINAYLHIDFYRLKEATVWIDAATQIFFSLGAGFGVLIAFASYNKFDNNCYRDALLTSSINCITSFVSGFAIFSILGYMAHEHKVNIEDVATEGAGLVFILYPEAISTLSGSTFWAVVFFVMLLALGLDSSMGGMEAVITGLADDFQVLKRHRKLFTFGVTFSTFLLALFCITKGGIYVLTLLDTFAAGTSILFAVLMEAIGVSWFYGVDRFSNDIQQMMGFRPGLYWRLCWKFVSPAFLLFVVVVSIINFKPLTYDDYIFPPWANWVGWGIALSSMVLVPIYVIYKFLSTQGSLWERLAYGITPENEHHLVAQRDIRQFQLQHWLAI

Regarding `CCCCC(CC)COCCO` (centres undefined), the compound was classed as inactive in experiment [1], in [2], in [3], in experiment [4], in experiment [5] and in [6].

With `CCCCCCCCCCCCS`, the outcome in experiment [7], in [3], in experiment [4] and in experiment [5] was inactive. The results for the AC50 in [6] and in experiment [8] were 77.6 µM (active) and 93.7 µM (active), respectively.

For the compound `O=C(O)C1=NN(c2ccc(S(=O)(=O)O)cc2)C(=O)C1`, the result in experiment [7], in experiment [4], in [5] and in [6] was inactive.

In the case of `CCC(C)(CCCC(C)C)OC(C)=O` (centres undefined), the compound was called inactive in [7], in experiment [3], in experiment [4], in experiment [5] and in [6].

Regarding `NCCN1CCNCC1`, the compound was called inactive in experiment [7], in [3], in experiment [4], in [5] and in [8].

As to `CCCCCCCCCCCCOCCOS(=O)(=O)O`, the AC50 in experiment [9] is 16.2 µM (active); in experiment [1] it was 5.08 µM (active); in [7] it was 25 µM (active); in [10], 29.4 µM (active); in experiment [4], 10 µM (active); in experiment [5] it was 11 µM (active). The compound was called inactive in experiment [6].

`CCCCCCCCCCCCN1CCOCC1`: the outcome in experiment [2], in [7], in [3], in experiment [4] and in [5] was inactive. Also, in [6], the AC50 was 73.6 µM (active).

With `CCc1cccc(O)c1`, the compound was called inactive in experiment [10], in experiment [3], in experiment [4], in experiment [5] and in experiment [8].

With `CC(O)CN` (centres undefined), the AC50 in experiment [10] is 6.65 µM (active). Further, the call in [3], in [4], in [5], in experiment [6] and in experiment [8] was inactive.

As to `CC(C)N(c1ccccc1)C(C)C`, the outcome in experiment [3], in [4] and in experiment [5] was inactive.

As to `CC12CCC(C1)C(C)(C)C2O` (centres undefined), the call in experiment [10], in experiment [3], in [4], in experiment [5] and in experiment [6] was inactive.

Turning to `CCCCCCCCOS(=O)(=O)O`, the compound was called inactive in experiment [3], in [4] and in [5].

Turning to `COc1ccccc1O`, the compound was called inactive in [10], in [3], in [4], in experiment [5], in [6] and in [8].

For the compound `Cc1cc(O)c(C)c(C)c1O`, the call in [11] was inactive.

In the case of `CC1COC(=O)O1` (centres undefined), the outcome in [12], in [3], in experiment [4], in [5] and in [6] was inactive.

For `O=C(OCc1ccccc1)c1ccccc1O`, in experiment [3], the AC50 was 49.7 µM (active). In addition, the result in experiment [4] and in experiment [5] was inactive.

Take `CCC(=O)OCC=Cc1ccccc1`: the AC50 in experiment [13] is 29.2 µM (active).

Turning to `Cc1cccc(O)c1`, the result in experiment [10], in [3], in experiment [4], in experiment [5] and in experiment [6] was inactive.

As to `CN(C)CCC=C1c2ccccc2CCc2ccccc21`, in experiment [10], the call was inactive.

In the case of `CC(C)(C)c1ccc(S)cc1`, the AC50 in [10] is 10.6 µM (active). Besides, the call in [3], in experiment [4] and in [5] was inactive.

In the case of `CC(C)(O)CCc1ccccc1`, the AC50 in [14] was 25 µM (active). Besides, the compound was called inactive in [13].
